Source: PubChem BioAssay AID1159580 (chemical genetic matrix, 2015)
Screen size: about 5,500 compounds; about 2,000 (36%) were called active. Inconclusive results (about 18%) are left out. Cut-off read from the data, not from the text of the source: active = normalized growth mostly below about 0.91 (no sharp cut-off); inconclusive = no clear call, values can overlap the other calls; inactive = mostly above about 0.92. This is one part of the list.

Experiment: chemical genetic growth profiling, strain panel (AID 1159580);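 note: tested at 20 µM; growth read once vehicle control cultures reached saturation at 30 °C; 1 = growth at the plate median or of vehicle wells; lower values mean less growth of the strain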
Conditions: growth OD

Measured: normalized growth

O=C1O[C@@H](CO)[C@H](O)[C@@H](O)[C@@H]1O
inactive: S. cerevisiae deletion strains, locus YJR066W, strain TOR1, active compounds read low 0.965 | S. cerevisiae deletion strains, locus YKL009W, strain mrt4, active compounds read low 1.02 | S. cerevisiae deletion strains, locus YKL068W, active compounds read low 0.999 | S. cerevisiae deletion strains, locus YKL085W, strain MDH1 (second series), active compounds read low 0.998 | S. cerevisiae deletion strains, locus YKL085W, strain MDH1, active compounds read low 0.998 | S. cerevisiae deletion strains, locus YKL160W, strain elf1, active compounds read low 1.02 | S. cerevisiae deletion strains, locus YKL190W, strain CNB1, active compounds read low 0.999 | S. cerevisiae deletion strains, locus YKR001C, strain vps1, active compounds read low 0.985 | S. cerevisiae deletion strains, locus YKR026C, strain gcn3, active compounds read low 1.01 | S. cerevisiae deletion strains, locus YKR091W, strain srl3, active compounds read low 1.01 | S. cerevisiae deletion strains, locus YLL001W, strain dnm1, active compounds read low 1.01 | S. cerevisiae deletion strains, locus YLL026W, active compounds read low 1.02 | S. cerevisiae deletion strains, locus YLL041C, strain sdh2, active compounds read low 1.02 | S. cerevisiae deletion strains, locus YLR027C, strain aat2, active compounds read low 1.02 | S. cerevisiae deletion strains, locus YLR039C, strain RIC1, active compounds read low 1.03 | S. cerevisiae deletion strains, locus YLR058C, strain SHM2, active compounds read low 1.01 | S. cerevisiae deletion strains, locus YLR102C, strain apc9, active compounds read low 1.01 | S. cerevisiae deletion strains, locus YLR113W, strain HOG1, active compounds read low 0.963 | S. cerevisiae deletion strains, locus YLR221C, strain rsa3, active compounds read low 1.01 | S. cerevisiae deletion strains, locus YLR258W, strain gsy2, active compounds read low 1.04 | S. cerevisiae deletion strains, locus YLR262C, strain YPT6 (second series), active compounds read low 1 | S. cerevisiae deletion strains, locus YLR262C, strain YPT6, active compounds read low 1.08 | S. cerevisiae deletion strains, locus YLR268W, strain sec22, active compounds read low 1.01 | S. cerevisiae deletion strains, locus YLR320W, strain mms22, active compounds read low 1.02 | S. cerevisiae deletion strains, locus YLR330W, strain CHS5, active compounds read low 1.01 | S. cerevisiae deletion strains, locus YLR342W, strain FKS1 (second series), active compounds read low 1.04 | S. cerevisiae deletion strains, locus YLR342W, strain FKS1, active compounds read low 1.03 | S. cerevisiae deletion strains, locus YLR357W, strain rsc2, active compounds read low 1.01 | S. cerevisiae deletion strains, locus YLR370C, strain arc18, active compounds read low 1.03 | S. cerevisiae deletion strains, locus YLR371W, strain rom2, active compounds read low 1.01 | S. cerevisiae deletion strains, locus YLR384C, strain iki3, active compounds read low 1.01 | S. cerevisiae deletion strains, locus YLR418C, strain cdc73, active compounds read low 1.04 | S. cerevisiae deletion strains, locus YML016C, strain PPZ1, active compounds read low 1.01 | S. cerevisiae deletion strains, locus YML032C, strain rad52, active compounds read low 0.991 | S. cerevisiae deletion strains, locus YML120C, strain ndi1, active compounds read low 1.01 | S. cerevisiae deletion strains, locus YML124C, strain tub3, active compounds read low 1 | S. cerevisiae deletion strains, locus YMR058W, strain fet3, active compounds read low 1.03 | S. cerevisiae deletion strains, locus YMR078C, strain ctf18, active compounds read low 1 | S. cerevisiae deletion strains, locus YMR125W, strain sto1, active compounds read low 1.02 | S. cerevisiae deletion strains, locus YMR129W, active compounds read low 1.02 | S. cerevisiae deletion strains, locus YMR205C, strain PFK2, active compounds read low 1.04 | S. cerevisiae deletion strains, locus YMR223W, strain ubp8, active compounds read low 1.04 | S. cerevisiae deletion strains, locus YMR231W, strain pep5, active compounds read low 1.02 | S. cerevisiae deletion strains, locus YMR307W, strain GAS1, active compounds read low 1.05 | S. cerevisiae deletion strains, locus YNL067W, strain RPL9B, active compounds read low 0.994 | S. cerevisiae deletion strains, locus YNL071W, strain lat1, active compounds read low 1.02 | S. cerevisiae deletion strains, locus YNL128W, strain TEP1, active compounds read low 1.02 | S. cerevisiae deletion strains, locus YNL183C, strain NPR1, active compounds read low 0.944 | S. cerevisiae deletion strains, locus YNL209W, strain ssb2, active compounds read low 1.03 | S. cerevisiae deletion strains, locus YNL233W, strain BNI4, active compounds read low 1 | S. cerevisiae deletion strains, locus YNL248C, strain rpa49, active compounds read low 1.06 | S. cerevisiae deletion strains, locus YNL250W, strain rad50, active compounds read low 1.05 | S. cerevisiae deletion strains, locus YNL271C, strain bni1, active compounds read low 0.993 | S. cerevisiae deletion strains, locus YNL298W, strain CLA4, active compounds read low 1.01 | S. cerevisiae deletion strains, locus YNL307C, strain MCK1, active compounds read low 1 | S. cerevisiae deletion strains, locus YNL322C, strain KRE1 (second series), active compounds read low 1 | S. cerevisiae deletion strains, locus YNR049C, strain mso1, active compounds read low 1.02 | S. cerevisiae deletion strains, locus YNR052C, strain pop2, active compounds read low 1.01 | S. cerevisiae deletion strains, locus YOL006C, strain TOP1, active compounds read low 0.992 | S. cerevisiae deletion strains, locus YOL012C, strain htz1 0.898 | S. cerevisiae deletion strains, locus YOL147C, strain pex11, active compounds read low 1 | S. cerevisiae deletion strains, locus YOR001W, strain rrp6, active compounds read low 1.01 | S. cerevisiae deletion strains, locus YOR061W, strain CKA2, active compounds read low 1 | S. cerevisiae deletion strains, locus YOR069W, strain VPS5, active compounds read low 1.01 | S. cerevisiae deletion strains, locus YOR070C, strain gyp1, active compounds read low 1.03 | S. cerevisiae deletion strains, locus YOR080W, strain dia2, active compounds read low 1.01 | S. cerevisiae deletion strains, locus YOR083W, strain WHI5, active compounds read low 0.994 | S. cerevisiae deletion strains, locus YOR106W, strain vam3, active compounds read low 1.01 | S. cerevisiae deletion strains, locus YOR136W, strain idh2, active compounds read low 0.99 | S. cerevisiae deletion strains, locus YOR144C, strain elg1, active compounds read low 1.01 | S. cerevisiae deletion strains, locus YOR184W, strain ser1, active compounds read low 1 | S. cerevisiae deletion strains, locus YOR231W, strain MKK1, active compounds read low 0.968 | S. cerevisiae deletion strains, locus YOR265W, strain rbl2, active compounds read low 1.02 | S. cerevisiae deletion strains, locus YOR270C, strain vph1, active compounds read low 1.06 | S. cerevisiae deletion strains, locus YOR290C, strain snf2, active compounds read low 1.04 | S. cerevisiae deletion strains, locus YOR316C, strain cot1, active compounds read low 1.01 | S. cerevisiae deletion strains, locus YPL051W, strain arl3, active compounds read low 1 | S. cerevisiae deletion strains, locus YPL055C, strain LGE1, active compounds read low 0.958 | S. cerevisiae deletion strains, locus YPL078C, strain atp4, active compounds read low 1.03 | S. cerevisiae deletion strains, locus YPL106C, strain sse1, active compounds read low 1.04 | S. cerevisiae deletion strains, locus YPL240C, strain hsp82, active compounds read low 1.01 | S. cerevisiae deletion strains, locus YPL241C, strain CIN2, active compounds read low 1 | S. cerevisiae deletion strains, locus YPL256C, strain CLN2, active compounds read low 0.953 | S. cerevisiae deletion strains, locus YPR119W, strain clb2, active compounds read low 1 | S. cerevisiae deletion strains, locus YPR141C, strain kar3, active compounds read low 0.989 | S. cerevisiae deletion strains, locus YPR163C, strain tif3, active compounds read low 1 | S. cerevisiae deletion strains, locus YPR167C, strain met16, active compounds read low 1.01 | S. cerevisiae deletion strains, strain wtn01, active compounds read low 0.997 | S. cerevisiae strains, strain wild type, active compounds read low 1
